Screening results: PubChem BioAssay, National Center for Advancing Translational Sciences (NCATS)
The entries come from a sample that favours hits as a whole.
FBPA Giardia inh: blocks Giardia fructose-bisphosphate aldolase activity; purified Giardia FBPA; Potency, µM (series often up to 59.6 µM), without a hit: top-dose activity, negative = inhibition, actives largely listed as inhibitors; 0.71% of 290,000 active; AID 2451; also: potency is read from the fitted curve at half-maximal effect; % is scaled to controls: 0 for no effect and ±100 for the full control effect; nearly all actives have a fitted effect of over 55% in size
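Giardia FBPA (40 nM reagent) was preincubated 10 min at RT with compound (up to 57.5 uM final), then substrate plus GAPDH/TPI/NAD/arsenate coupling system with diaphorase/resazurin was added; resorufin fluorescence (525/598 nm) was read after 20 min.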
RE007 growth inh: less growth of the S. pombe RE007 Vpr strain | S. pombe RE007 Vpr strain, BacTiter-Glo ATP luminescence, 24 h | Potency, µM (doses to about 92.2 µM), for the others: at the top dose activity change, negative = less growth, actives largely listed as inhibitors | 0.21% of 360,000 active; active = well fitted falling curve with a large enough effect; inconclusive = small, poorly fitted or top-dose-only effect; inactive = no such curve, though single readings can be large or run the other way; also: potency is read from the fitted curve at half-maximal effect; % is scaled to controls: 0 for no effect and ±100 for the full control effect; nearly all actives have a fitted effect of over 50% in size
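Fission yeast strain RE007, carrying one chromosomally integrated HIV-1 vpr copy, was seeded at OD 0.01 in PMG+AL medium with 23 nL pinned compound. After 24 h at 30 °C and 99% humidity, viability was read by BacTiter-Glo luminescence.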
Shiga inhibitor: blocks Shiga toxin action in Vero cells | Vero cells, Shiga toxin protein synthesis inhibition reporter | inhibition, % at 38.7 µM | 9.2% of 290,000 active | AID 2315; in the data active = inhibition mostly above about 28%, no sharp cut-off; inactive = mostly below about 43%; also: 0% is about no effect
Tb PYK inh: blocks Trypanosoma brucei pyruvate kinase. TbPYK enzyme, Kinase-Glo Plus ATP luminescence, 45 min. AID 624173. Potency, µM (series often up to 76.8 µM), for the others: at the highest dose activity, negative = inhibition, most hits filed as inhibitors. 0.12% of 410,000 active; also: potency is read from the fitted curve at half-maximal effect; % is scaled to controls: 0 for no effect and ±100 for the full control effect; nearly all actives have a fitted effect of over 50% in size
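TbPYK + substrate in 50 mM TEA pH 7.2, 100 mM KCl, 10 mM MgCl2, 0.05% BSA, 0.01% Tween-20; cpd pinned; ADP 130 uM final; 45 min RT; Kinase-Glo Plus 10 min; luminescence endpoint.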
CHX counter: counter-screen for Shiga toxin inhibitors: cycloheximide protein synthesis inhibition. cell reporter, cycloheximide protein synthesis inhibition counterscreen. max response, %. 12% of 300,000 active. AID 2314; in the data active = max response mostly above about 13%, no sharp cut-off; inactive = mostly below about 14%; also: read at 38.3 µM for the half of the compounds with a filed dose; 0% is about no effect
LmPK inh: LmPK (Leishmania mexicana) enzyme inhibition; Q27686; purified LmPK, Kinase-Glo ATP luminescence, 1 h; Potency, µM (doses to about 57.5 µM), for the others: at the highest dose activity change, negative = inhibition, actives largely listed as inhibitors; 0.37% of 290,000 active; also: potency is read from the fitted curve at half-maximal effect; % is scaled to controls: 0 for no effect and ±100 for the full control effect
Target sequence (Q27686 whole entry, looked up): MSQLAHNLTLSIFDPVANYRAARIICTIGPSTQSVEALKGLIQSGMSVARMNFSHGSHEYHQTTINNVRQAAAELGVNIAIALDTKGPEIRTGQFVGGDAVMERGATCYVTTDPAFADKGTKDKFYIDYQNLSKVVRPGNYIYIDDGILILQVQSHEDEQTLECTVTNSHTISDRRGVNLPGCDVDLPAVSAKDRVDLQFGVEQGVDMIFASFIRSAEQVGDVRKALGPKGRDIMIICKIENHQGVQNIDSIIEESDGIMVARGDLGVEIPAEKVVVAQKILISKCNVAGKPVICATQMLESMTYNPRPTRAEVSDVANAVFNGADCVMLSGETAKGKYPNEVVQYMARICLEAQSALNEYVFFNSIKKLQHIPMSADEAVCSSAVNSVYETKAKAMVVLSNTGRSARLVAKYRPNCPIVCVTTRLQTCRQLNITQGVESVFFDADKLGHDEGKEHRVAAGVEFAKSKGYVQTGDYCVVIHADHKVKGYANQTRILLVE
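In 50 mM imidazole pH 7.2 with 7 mM MgCl2, LmPK (0.1 nM) turned over PEP (0.5 mM) and ADP (0.1 mM) for 1 h at room temperature. Luciferase read-out of ATP.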
The depositor's hits bear a star; ? = inconclusive; / = not tested or not shown; [ ] = remark or other dose. Unless noted, calls follow the shape of the dose curve; as a rule, active = well fitted curve in the direction sought with a large enough effect; inconclusive = small, poorly fitted or top-dose-only effect, or another doubt; inactive = no such curve, though single readings can be large; an effect the other way counts as inactive or inconclusive.

SMILES	FBPA Giardia inh	RE007 growth inh	Shiga inhibitor	Tb PYK inh	CHX counter	LmPK inh
COc1ccccc1/C=N/Nc1nccnc1Cl	-17%	-21%	66*	-5%	35*	16µM*
CC(=O)CC(c1ccccc1)S(=O)(=O)c1ccc(C)cc1 (configuration not stated)	0%	-3%	-8	1%	-1	9%
CCOc1ccc(/C=N/N(C)c2ccccc2)cc1OC	-10%	-12%	64*	-10%	25*	8%
CC(=O)Nc1ccc(NC(=O)CCCc2ccccc2)cc1	3%	-15%	24	2%	31*	3%
Cc1cccc(OCc2nnc(SCC(=O)c3cccs3)n2C)c1C	19%	-7%	39	5%	21*	4%
COC(=O)N1C(C)=Cc2ccccc2C1C/C(C)=C/C(C)=O (configuration not stated)	-1%	/	/	/	/	-1%[11.5 µM]
CCOc1ccc(/C=N/Nc2ccccn2)cc1OC	0%	-3%	110*	5%	39*	-2%
CCn1nnnc1SCC(=O)c1ccc2c(c1)OCCO2	/	-7%	113*	-8%	52*	-13%
COc1cc(NC(=O)c2cccc([N+](=O)[O-])c2C)ccc1NC(=O)c1ccco1	1%	22%	72*	-1%	19*	2%
O=c1cc(CSc2ccc([N+](=O)[O-])cc2)nc2sccn12	-4%	0%	68*	1%	20	0%
O=C(N/N=C\c1ccc(Br)o1)C1COc2ccccc2O1 (configuration not stated)	-2%	-11%	52	-13%	9	1%
CCSc1nnc2c(n1)[nH]c1c(C)cccc12	-15%	?	26	0%	19*	9%
O=C(Nc1ccn(Cc2ccc(Cl)cc2)n1)c1ccccc1	-1%	-11%	90*	-1%	21*	3%
CCCn1c(C)cs/c1=N\C(=S)Nc1ccccc1	1%	-5%	9	1%	-5	-3%
CC1CC2C3CC(F)C4=CC(=O)C=C[C@@]4(C)[C@@]3(F)C(O)C[C@]2(C)[C@]1(O)C(=O)COC(=O)C(C)(C)C (some centres not stated)	1%	/	/	/	/	/
COC(=O)[C@H](Cc1ccccc1)NC(=O)O[C@H]1C(=O)c2cc(OC)ccc2O[C@@H]1c1ccc(OC)c(Br)c1	0%	/	/	/	/	/
O=C(c1cc(C(=O)c2ccco2)cc(C(=O)c2ccco2)c1)c1ccco1	2%	7%	-9	4%	2	7%
O=C(N/N=C/c1ccc(Br)s1)c1c[nH]c2ccccc12	2%	2%	68*	-10%	46*	-1%
Cc1ccccc1OCC(=O)OCc1cc(=O)n2nc(C3CC3)sc2n1	/	/	/	3%	/	/
Cc1nc2cnc(Nc3ccccc3)nc2n(CCc2ccccc2)c1=O	9%	/	/	/	/	/
O=C(CN1CCN(c2ccccc2F)CC1)N1CCc2ccccc21	/	-8%	16	2%	14*	-8%
Cc1cccc(N2C(=O)CSC2c2cccnc2)c1 (configuration not stated)	1%	14%	-4	4%	10	4%
O=C(CNc1cccc2ccccc12)c1ccc([N+](=O)[O-])cc1	?	-5%	-3	-9%	-3	-5%
CN(C(=O)COC(=O)c1ccc(Cl)cc1N)C1CCCCC1	1%	-24%	13	-1%	21*	0%
O=C(Nc1ccc2nc(N3CCOCC3)sc2c1)c1ccc(F)cc1	/	3%	/	1%	/	/
SMILES	FBPA Giardia inh	RE007 growth inh	Shiga inhibitor	Tb PYK inh	CHX counter	LmPK inh
CCN(CC)CCCC(C)n1c(-c2ccccc2)nc2c(NCCOC)nc(C)nc21 (configuration not stated)	0%	/	/	/	/	/
CC/C=C\CC[C@H](OC(=O)c1ccc(Br)cc1)C1=CCCCC1=O	-2%[12.9 µM]	/	/	/	/	/
COc1ccc(Nc2ncccc2C(=O)O)cc1	-2%	-6%	112*	-4%	47*	-4%
Oc1cccc(/C=N/Nc2cccc3cccnc23)c1	-14%	-10%	123*	-4%	44*	?
Cc1cccc(NS(=O)(=O)c2c(C)nc3sccn3c2=O)c1C	/	/	/	2%	/	/
O=C(NC1=NCCS1)c1cccc(OC(F)F)c1	-6%	6%	76*	-4%	36*	-14%
COc1ccccc1N1CCN(S(=O)(=O)c2cc(C(=O)Nc3ccc(Oc4ccccc4)cc3)ccc2F)CC1	/	/	/	2%	/	/
